Compound activity deposited in PubChem BioAssay by The Scripps Research Institute Molecular Screening Center.
The list is not random: actives were taken first. Their share in the collection is about 3.4%.
FBW7 act: FBW7 E3 ligase activators, primary screen, biochemical, AlphaScreen, human; hit rate 0.13% among 650,000; AlphaScreen FBW7–phospho-cyclin E peptide binding, activator screen; F-box/WD repeat-containing protein 7 (Homo sapiens), Q969H0; normalized activity (activation), % at 26.1 µM; in the data active means normalized activity above about 1.9%;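 further: purified mutant Fbw7 with reduced substrate affinity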
GPR151 activ: activators of human GPR151, primary screen, cell-based, PathHunter beta-arrestin, luminescence | G-protein coupled receptor 151 (Homo sapiens), Q8TDV0 | hit rate 1% among 650,000 | activation, % at 11.2 µM | PathHunter beta-arrestin GPR151 cells; in the data active means activation above about 4.9%
Target sequence (Q8TDV0 whole entry, looked up): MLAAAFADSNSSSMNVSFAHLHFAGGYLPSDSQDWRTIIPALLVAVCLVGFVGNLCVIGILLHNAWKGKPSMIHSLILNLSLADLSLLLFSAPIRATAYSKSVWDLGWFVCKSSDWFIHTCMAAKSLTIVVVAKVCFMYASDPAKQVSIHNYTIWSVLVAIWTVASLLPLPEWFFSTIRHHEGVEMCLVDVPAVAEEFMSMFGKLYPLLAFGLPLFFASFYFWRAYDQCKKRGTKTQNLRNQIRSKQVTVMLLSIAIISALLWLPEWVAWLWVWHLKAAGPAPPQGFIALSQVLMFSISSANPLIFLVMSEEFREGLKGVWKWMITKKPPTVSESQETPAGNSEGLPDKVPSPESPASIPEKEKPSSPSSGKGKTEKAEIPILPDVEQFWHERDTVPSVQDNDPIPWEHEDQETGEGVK
TEAD-YAP block: TEAD-YAP interaction inhibition, primary screen, TEAD-YAP interaction inhibitor project, luminescence, HEK-TIYL cells. TEAD-Gal4/YAP UAS-luciferase luminescence. inhibition, % at 9.12 µM. hit rate 1.4% among 640,000. AID 1259422, 2018; in the data active means inhibition above about 32%
MITF inh: MITF inhibitors, primary screen, biochemical, AlphaScreen, human; AlphaScreen MITF homodimerization, bead proximity signal; inhibition, % at 2.6 µM; hit rate 0.91% among 650,000; AID 1259374, 2018; in the data active means inhibition above about 50%
Large screens that a line does not name were inactive; ! = a repeat was not active.

Cc1ccc2oc(-c3ccc(N4CCC(C)CC4)c([N+](=O)[O-])c3)nc2c1	TEAD-YAP block 93
CC(C)Cc1c(C#N)c(SCC(N)=O)nc2c1CCCC2	none
CCOc1cc(/C=C2\SC(N)=NC2=O)ccc1OCC(=O)NCc1ccccc1	TEAD-YAP block 32
CCCCNS(=O)(=O)c1ccc2nc(SCC(C)=O)[nH]c2c1	TEAD-YAP block 34
CC(C)(C)c1ccc(Oc2coc3cc(O)ccc3c2=O)cc1	TEAD-YAP block 64
O=C(c1ccc2c(=O)n(-c3ccccc3)c(=S)[nH]c2c1)N1CCCCC1	TEAD-YAP block 43
Nc1c2c3c(c(O)ccc3[nH]c1=O)C(=O)c1ccccc1-2	TEAD-YAP block 37
Cc1cc(Cl)c(OCCCN2CCOCC2)c(Br)c1	none
Cc1ccnc(NC(=O)C2CCCC2)c1	none
Cc1ccc(N2C(=O)/C(=C/c3ccco3)C(=O)NC2=S)cc1	none
Cc1c(Cl)cccc1NC(=O)CC(C)S(=O)(=O)c1ccc2c(c1)SCC(=O)N2 (centres undefined)	none
CCC(C)(C)c1ccc(OCCCC[n+]2cccc(C)c2C)c(C(C)(C)CC)c1	TEAD-YAP block 87.7
O=C(CN1CC(=O)N2CCCC2C1=O)NCCc1ccccc1 (centres undefined)	none
N#CNc1ccc(S(=O)(=O)N2CCOCC2)cc1N	none
Oc1cccc(-c2cnc3c(Nc4ccccc4)nccn23)c1	none
CCOc1ccc(-n2c(-c3ccc(OC)cc3)c[n+]3c2CCCCC3)cc1	TEAD-YAP block 85.2
CCn1c(=N)n(CC(=O)c2ccc(Br)cc2)c2ccccc21	FBW7 act 3.4
COc1cccc(Cn2c(-c3nonc3N)nc3ccccc32)c1	TEAD-YAP block 38
Nc1ccc2oc(-c3cc(I)ccc3Cl)nc2c1	TEAD-YAP block 34
O=C(CC1CCCC1)NCC1CCC2(CCN(C(=O)c3ccc(F)cc3)CC2)O1 (centres undefined)	FBW7 act 2.0
N#CCCN(C(=O)CCl)c1ccccc1F	TEAD-YAP block 46.2
COc1cccc(-c2cc(C(=O)N3CCN(Cc4ccccc4)CC3)on2)c1	none
COc1cc(C(=O)Nc2ccc3c(c2)Nc2ccccc2CC3)cc(OC)c1OC	TEAD-YAP block 61.9
Cc1ccc(C(=O)NN=C2CCN(C)CC2)cc1	none
Cc1ccc(S(=O)(=O)n2cnc3cc(C)c(C)cc32)cc1C	TEAD-YAP block 39
CC(=O)Nc1ccc(NC(=O)c2ccc3nc(Nc4ccc(-n5ccnc5)cc4)sc3c2)cc1	none
COC(=O)c1ccc2c(c1)s/c(=N\S(=O)(=O)c1ccccc1)n2C	none
NC(=S)N/N=C/c1cc(Cl)cc(Cl)c1O	none
C#CCOc1ccc(/C=C2/C(=O)ON=C2C)cc1OC	none
COC(=O)c1ccccc1OCCCOc1ccc(C)cc1OC	none
O=c1c2ccccc2nc(SCc2ccccc2Cl)n1C1CCCCC1	none
O=c1c(CN2CCN(c3cccc(Cl)c3)CC2)coc2ccccc12	TEAD-YAP block 43, MITF inh 53
O=C(N/N=C/c1cc(Br)ccc1O)c1ccc(F)cc1	TEAD-YAP block 76
COc1cc(COc2cccc3ccc(N4CCN(C(=O)c5ccco5)CC4)nc23)cc(OC)c1	TEAD-YAP block 35
COc1ccc(CC(=O)c2ccc(O)cc2O)cc1	TEAD-YAP block 34!
OCCCNc1ccc2ncc(-c3ccccc3)n2n1	TEAD-YAP block 43
Cc1cc(C)n(Cc2ccc(C(=O)N/N=C/c3ccc(O)cc3O)cc2)n1	TEAD-YAP block 60.8
CC(C)CCN1CCNC(=O)C1CC(=O)NCc1ccc(-n2cccn2)cc1 (centres undefined)	none
COc1ccc(CN2CCc3nnc(C(C)C)n3CC2)cc1C	none
Cc1oc(-c2ccc(Cl)cc2)nc1CN1CCCC(C(=O)NCc2cccnc2)C1 (centres undefined)	TEAD-YAP block 46
CCCCOc1ccc(S(=O)(=O)n2cnc3cc(C)c(C)cc32)cc1	TEAD-YAP block 48
Cc1ccc(/C=C(\C#N)C(=O)Nc2ccc(S(N)(=O)=O)cc2)cc1	none
COc1ccc(CC(=O)N2CCC3(CC2)OCc2cc(Cl)ccc2O3)cc1OC	TEAD-YAP block 61
COC(=O)c1nnn(-c2nonc2N)c1C(C)(C)C	none
C/C(=N\NC(=O)c1cc(-c2cccnc2)nc2ccccc12)c1ccccc1O	TEAD-YAP block 41
O=C(NC1CCCC1)c1cccn2c(=O)c3c4c(sc3nc12)CCCC4	none
C/C(Cn1nc([N+](=O)[O-])cc1C)=N/NC(=O)c1cc(O)c(O)c(O)c1	MITF inh 56
CC1=C(C(=O)OC(C)C)C(c2cccs2)C2=C(CC(c3cccs3)CC2=O)N1 (centres undefined)	TEAD-YAP block 37
N/C(=N\OC(=O)/C=C/c1ccccc1Cl)c1ccccn1	TEAD-YAP block 74
O=C(Nc1ccc2nc(NC(=O)C3CCCCC3)sc2c1)C1CCCCC1	TEAD-YAP block 40.4
Cc1cccc(N2CCN(C(=O)c3ccc4c(c3)NC(=O)c3ccccc3N4)CC2C)c1 (centres undefined)	none
COc1cccc(C2=NN3C(C2)c2cccc(OC)c2OC3c2cc(OC)c(OC)c(OC)c2)c1 (centres undefined)	TEAD-YAP block 32
CC(=O)NC(C(=O)NC(Cc1ccccc1)C(N)=O)C(C)C (centres undefined)	FBW7 act 2.0
O=C(CSc1nc2c(cnn2-c2ccccc2)c(=O)[nH]1)NC1CCCC1	none
COc1cccc(NC(=O)CN2CCN(Cc3nc(-c4ccc(F)cc4)cs3)CC2)c1	TEAD-YAP block 33
Cc1sc2ncn(CC(=O)NCCCC(=O)N3CCN(c4ccc(F)cc4)CC3)c(=O)c2c1C	none
O=C(Oc1ccccc1)c1ccc(NC(=O)c2cc(S(=O)(=O)N3CCOCC3)ccc2Cl)cc1	none
CC(=O)Nc1ccc(Nc2nc(-c3c(C)nc4cc(C)ccn34)cs2)cc1	TEAD-YAP block 57.0
COc1ccc(C(=O)N[C@H]2C[C@H]3C(=O)N4CCC[C@H]4C(=O)N3C2)cc1	none
CC(=O)Nc1ccc(Nc2nc(-c3cccc(N)c3)ncc2C)cc1	none
CCC(=O)Nc1cccc(NC(=O)CSc2nnnn2-c2ccccc2)c1	none
COc1ccc(S(=O)(=O)Nc2ccc(I)cc2)cc1[N+](=O)[O-]	none
COc1ccc(N2C(=O)C3CCCN3C2c2cc(OC)ccc2OC)cc1 (centres undefined)	none
